Records with an inconclusive call do not appear. A call without a number means that no potency is given here. Activity calls are given as the source filed them. The call rests on the fitted dose curve; in most records, active means well fitted cell-killing curve with a large enough effect; inconclusive means small, poorly fitted or top-dose-only effect, or effect the other way; inactive means flat fitted curve, though single readings scatter.

This experiment has as its system SKOV3. Put plainly: Primary qHTS to identify gynecologic anti-cancer compounds using libraries of approved drugs and bioactive compounds (AID 1345084). Further: nearly all actives have a fitted effect of over 55% in size. To be noted: Gynecologic cancer cell panel viability, ATPlite luminescence, 48 h; series mostly up to 57.5 µM. In short, it runs like this:
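Cells, 1,000 per well, were allowed to settle for 16 h at 37 C before compound addition. Five concentrations were tested for 48 h, and viability was read by ATPlite luminescence after 15 min at room temperature.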
`CO[C@@H]1CC[C@H](OC[C@]2(COC(=O)c3ccc(C)[nH]3)[C@H](OC(C)=O)CC[C@@]3(C)[C@@H]4CC=C(C)[C@@H](C5=C(O)C(=O)OC5O)[C@]4(C)CC[C@@H]32)O[C@H]1C` (stereo not given in full): the Potency entry was “inactive”.

`C=C1CCC2C(OC(=O)C2(O)COC(C)=O)C2C(=C)C(O)CC12` (stereo not given): the Potency entry is “inactive”. Same read-out and setting: the same measure for `CC1=C2C=C(CO)C(CO)CCC2(C)CCC1=O` (stereo not given): “inactive”. For `C=C1[C@H]2CC[C@]3(O)[C@@](CC[C@@H]4[C@](C)(C(=O)O)CCC[C@]43C)(C2)[C@H]1OC(=O)/C(C)=C\C`, the Potency entry is “inactive”. In the case of `O=C(O[C@H]1[C@@H]2C=CO[C@@H](O[C@@H]3O[C@H](CO)[C@@H](O)[C@H](O)[C@H]3O)[C@@H]2[C@@]2(CO)O[C@@H]12)c1ccc(O)cc1`, the Potency entry is “inactive”.

On to `CC(C)(O)/C=C1/C(=O)C(C)(C)C(=O)C(C)(C)C1(O)O[C@@H]1O[C@H](COC(=O)c2cc(O)c(O)c(O)c2)[C@@H](O)[C@H](O)[C@H]1O` (stereo not given in full), for which the Potency result was “inactive”. Consider `CN1CC[C@@H](NC(=O)Nc2ccc(C#N)cc2)C[C@@H]1c1nc2ccccc2[nH]1`, for which the Potency result is “inactive”. As for `C[C@H]1[C@H](C)CC[C@]2(C(=O)O[C@@H]3O[C@H](CO)[C@@H](O)[C@H](O)[C@H]3O)CC[C@]3(C(=O)O)C(=CCC4[C@@]5(C)CC[C@H](O[C@@H]6O[C@H](CO)[C@@H](O)[C@H](O)[C@H]6O)C(C)(C)C5CC[C@]43C)[C@H]12` (stereo not given in full), the activity change, negative = cytotoxicity was 23.4% [at 11.6 µM] (inactive). Regarding `c1nc(NC2CCCCCC2)c2cc(CNC[C@H]3CCCO3)sc2n1`, the Potency entry is “inactive”. As to `CCNC(=O)[C@H]1O[C@H](n2cnc3c(NCC(c4ccccc4)c4ccccc4)nc(C(=O)NCCNC(=O)NC4CCN(c5ccccn5)CC4)nc32)[C@H](O)[C@@H]1O`, the Potency entry is “inactive”.

The record behind these values is PubChem BioAssay (NCATS).
